Among all 130,000 compounds or so, about 1,200 (0.92%) were called active. Entries that show only a call come without a potency. Another 3% or so got no clear call; they are omitted. This excerpt belongs to a sample that is enriched for actives. Values without a mark were called inactive. Calls come from the whole dose curve; as a rule, active = well fitted cell-killing curve with a large enough effect; inconclusive = small, poorly fitted or top-dose-only effect; inactive = no such curve, though single readings can be large or run the other way.
Potency is the fitted concentration of half-maximal effect.

This test in a line: qHTS Screen for Compounds that Selectively Target Cancer Cells with p53 Mutations: Cytotoxicity of p53ts Cells at the Permissive Temperature. Note: nearly all actives have a fitted effect of over 55% in size. The note with it: H1299-p53A138V at 32C, ATP luminescence viability, 24 h; series mostly up to 46.1 µM. An excerpt:
NIH Chemical Genomics Center [NCGC] NIH Molecular Libraries Screening Centers Network [MLSCN] MLSCN Grant: 1 X01 MH079844-01 Assay Submitter (PI): Dr. SUN, YI, University of Michigan NCGC Assay Overview: Synthetic Lethal Screen for Compounds to Kill Cancer Cells with p53 Mutation. Tumor suppressor gene p53 serves as a major cellular barrier against tumorigenesis. […] The goal of this screening is to identify small molecule probes that selectively kill cancer cells with mutations in p53. This screening was carried out using two lines of H1299 lung cancer cells. The H1299-p53 A138V line express a temperature sensitive p53 mutant (p53ts) in which the mutant p53 protein (A138V) is in the mutant confirmation when grown at 39C (the nonpermissive temperature) and in the wild type conformation when grown at 32C (the permissive temperature). A H1299-neo line (p53 null) grown at both 39C and 32C were used as counter-screens to filter out false positive associated with temperature shifting. The small molecular compounds that selectively target mutant p53-containing cancer cells were selected as candidate probes for further study. A cytotoxicity assay based on the measurement of ATP contents in cells was used in this screen. Concentration-responses of all the compounds in the library collection were determined in qHTS using the cell lines and temperature conditions as above.
NCGC Assay Protocol Summary: Both the H1299-p53A138V and H1299-neo cell lines were provided by Dr.Yi Sun, a PI at the University Michigan. The cells were maintained and cultured at 37C. The resuspended frozen cells were used to plate the cells in the 1536-well assay plates at a density of 600 cells per well in 5 ul medium. The assay plates with the cells were incubated at 37C for 16 to 30 hours before the experiments. The library compounds in DMSO solution were added to the cells in assay plates and incubated 24 hours at 39C (for mutant p53 conformation) or 32C (for normal p53 conformation as control). An ATP_lite assay kit (PerkinElmer) was used to determine the cell viability. Tomaxifen (100uM) was used as the positive control for cell killing. Data were normalized to the controls for basal activity (DMSO only) and 100% killing (100uM tamoxifen). AC50 values were determined from concentration-response data modeled with the standard Hill equation. P53 assay protocol: 1. Reagent; 5 uL H1299-p53A138V or H1299-neo cell cells/well 2. Time; overnight; 37C incubation 3. Compounds; 23 nL; 5.9 nM to 46 uM 4. Controls; 23 nL; Tamoxifen 100 uM 5. Time; 24 hr; 37C incubation 6. Reagent; 3 uL; ATP_Lite reagent 7. Time; 20 min; Room Temperature 8. Detection; Luminescence; Viewlux plate reader Keywords: p53, synthetic lethal, cancer, cell viability, cytotoxicity, H1299 cell line, luminescence, MLSMR, MLSCN, NIH Roadmap, qHTS, NCGC
On the technique in general: Quantitative high-throughput screening tests each substance at several concentrations.
As for `CC(C)(c1ccc(OC[C@@H]2CO2)cc1)c1ccc(OC[C@H]2CO2)cc1`, the Potency was 12.6 µM (active).

Take `CCOC(=O)c1ccc(N2C(=O)c3[nH]nc(-c4ccccc4)c3C2c2ccc(C(C)C)cc2)cc1` (stereo not given): the Potency entry is “inactive”.

For the compound `Cc1nnc(NC(=O)c2cccn(Cc3cccc(F)c3)c2=O)s1`, the Potency entry was “inactive”.

Turning to `CC(C)Nc1nc(Cl)nc(NC(C)C)n1`, the Potency result was “inactive”.

In the case of `N#Cc1c(Cl)c(Cl)c(Cl)c(C#N)c1Cl`, the Potency was 3.98 µM (active).

Consider `O=C(Nc1ccc(Cl)cc1C(=O)c1ccccc1)c1cc(Cl)cc(Cl)c1`, for which the Potency entry was “inactive”.

Turning to `CC(=O)c1c(O)c(C)c(O)c(Cc2c(O)c3c(c(C(=O)/C=C\c4ccccc4)c2O)OC(C)(C)C=C3)c1O`, the Potency entry is “inactive”.

On to `Cn1cc(/C=C/c2nc3ccccc3c(=O)n2-c2ccccc2)c2ccccc21`, for which the Potency entry was “inactive”.

As to `Cc1ccc(NC(=O)N(Cc2ccc3c(c2)OCO3)C2CCN(Cc3ccccc3)CC2)cc1F`, the Potency result was “inactive”.

For the compound `Cc1ccc(-n2c(/C=C/c3cccc(C(F)(F)F)c3)nc3ccccc3c2=O)cc1`, the Potency entry is “inactive”.

As to `CC[C@@H]1CN2CC[C@@H]1C[C@H]2[C@H](O)c1ccnc2ccc(OC)cc12`, the Potency result is “inactive”.

For the compound `Cc1cccc(Cn2cccc(C(=O)Nc3ccc4c(c3)OCCO4)c2=O)c1`, the Potency entry is “inactive”.

On to `C[C@H](CCC(=O)O)[C@H]1CC[C@@H]2[C@H]3CC[C@H]4C[C@H](O)CC[C@@]4(C)[C@@H]3CC[C@@]21C`, for which the activity change, negative = cytotoxicity is 5.89% [at 9.22 µM].

As for `CN(C)c1cccc(C(=O)Nc2nc3ccc(S(=O)(=O)NC(C)(C)C)cc3s2)c1`, the Potency result is “inactive”.

On to `C=CC#N`, for which the activity change, negative = cytotoxicity was -9.3% [at 1.84 µM].

Regarding `CC(C)Oc1ccc(NC(=O)c2cc3ccccc3o2)cc1`, the Potency was 6.31 µM (active).

For `Cc1ccc(Cl)cc1N1CCN(C(=O)C2CCC(CNS(=O)(=O)c3cccs3)CC2)CC1` (stereo not given), the Potency entry is “inactive”.

`COc1ccc(NC(=O)Nc2cccc3cccnc23)cc1`: the Potency is 12.6 µM (active).

For `CCN1C[C@]2(COC)C(O)C[C@H](OC)[C@@]34C5C[C@]6(O)C(OC)C(O)[C@](OC(C)=O)(C5C6OC(=O)c5ccccc5)C(C(OC)C23)C14` (stereo not given in full), the Potency entry was “inactive”.

For `CN(C)C1C(=O)C(C(N)=O)=C(O)[C@@]2(O)C(=O)C3=C(O)c4c(O)cccc4[C@@](C)(O)C3C[C@@H]12` (stereo not given in full), the Potency entry is “inactive”.

(Values after PubChem BioAssay AID924 (National Center for Advancing Translational Sciences (NCATS), 2007).)
